How the values were obtained:
[1] = tested on: Vero E6 infected with SARS-CoV-2; assay: morphology score (similarity to uninfected cells); higher = more like uninfected cells; conditions: 24 h
[2] = tested on: Vero E6 infected with SARS-CoV-2; assay: SARS-CoV-2 infection rate relative to infected DMSO; higher = more infection, active = 60 or less; conditions: 24 h

CC[C@H](Nc1ncnc2[nH]cnc12)c1nc2cccc(F)c2c(=O)n1-c1ccccc1 [idelalisib] (10 µM)
morphology score [1]: -0.015
SARS-CoV-2 infection rate [2]: 116% (inactive)

N#Cc1cccc(-c2c[nH]c3ncnc(N4CCOCC4)c23)c1 (10 µM)
morphology score [1]: 0.304
SARS-CoV-2 infection rate [2]: 108% (inactive)

CC(C)(C)CC(=O)Nc1c(F)cc(C(=O)/N=c2\sccn2COP(=O)(O)O)cc1F (10 µM)
morphology score [1]: 0.0762
SARS-CoV-2 infection rate [2]: 93.5% (inactive)

Cc1c(O)cccc1C(=O)N[C@@H](CSc1ccccc1)[C@H](O)CN1C[C@H]2CCCC[C@H]2C[C@H]1C(=O)NC(C)(C)C [nelfinavir] (10 µM)
morphology score [1]: 0.722
SARS-CoV-2 infection rate [2]: 47.5% (active)

Fc1ccc2c(CCNCc3cccc(OCC(F)(F)C(F)F)c3)c[nH]c2c1 [idalopirdine] (10 µM)
morphology score [1]: -0.145
SARS-CoV-2 infection rate [2]: 114% (inactive)

CC1(C)CN(C(=O)c2ccc(-c3cccc4nc(NC(=O)C5CC5)nn34)cc2)C1 [solcitinib] (10 µM)
morphology score [1]: 0.0939
SARS-CoV-2 infection rate [2]: 110% (inactive)

CCC(CC)O[C@@H]1C=C(C(=O)O)C[C@H](N)[C@H]1NC(C)=O [oseltamivir-carboxylate] (10 µM)
morphology score [1]: -0.0548
SARS-CoV-2 infection rate [2]: 102% (inactive)

C[C@@]1(CO)[C@H](O)CC[C@@]2(C)[C@H]1CC[C@H]1C[C@@H]3C[C@@]12CC[C@]3(O)CO [aphidicolin] (0.833333 µM)
morphology score [1]: -0.0875
SARS-CoV-2 infection rate [2]: 106% (inactive)

O=C(O)CCC/C=C\C[C@@H]1[C@@H](/C=C/[C@@H](O)COc2cccc(Cl)c2)[C@H](O)C[C@@H]1O (racemic) [cloprostenol-(+/-)] (10 µM)
morphology score [1]: -0.0265
SARS-CoV-2 infection rate [2]: 110% (inactive)

CCOC(=O)c1ccc(OCCC2CCN(c3ccc(C)nn3)CC2)cc1 [pirodavir] (10 µM)
morphology score [1]: 0.0282
SARS-CoV-2 infection rate [2]: 104% (inactive)

O=C(NC1CCNCC1)[C@@H]1CC[C@@H]2CN1C(=O)N2OS(=O)(=O)O [relebactam] (10 µM)
morphology score [1]: 0.0111
SARS-CoV-2 infection rate [2]: 110% (inactive)

OC[C@H]1O[C@H]([S-])[C@H](O)[C@@H](O)[C@@H]1O.[Au+] [aurothioglucose] (10 µM)
morphology score [1]: -0.0654
SARS-CoV-2 infection rate [2]: 110% (inactive)

NCc1ccccc1CC(=O)N[C@@H]1C(=O)N2C(C(=O)O)=C(CSc3nnnn3CC(=O)O)CS[C@H]12 [ceforanide] (10 µM)
morphology score [1]: 0.13
SARS-CoV-2 infection rate [2]: 100% (inactive)

CN(C)CCOc1ccc(/C(=C(/CCCl)c2ccccc2)c2ccccc2)cc1 [toremifene] (0.833333 µM)
morphology score [1]: -0.0544
SARS-CoV-2 infection rate [2]: 112% (inactive)

Cc1ccc(Sc2cncc3sc(C(N)=O)cc23)cc1 (10 µM)
morphology score [1]: -0.153
SARS-CoV-2 infection rate [2]: 114% (inactive)

CN1CCC[C@@H](CC2c3ccccc3Sc3ccccc32)C1 (racemic) [metixene] (0.833333 µM)
morphology score [1]: 0.383
SARS-CoV-2 infection rate [2]: 86% (inactive)

Nc1c(CC(=O)O)cccc1C(=O)c1ccccc1 [amfenac] (10 µM)
morphology score [1]: 0.0516
SARS-CoV-2 infection rate [2]: 104% (inactive)

Cc1cccc(C)c1NC(=O)C[N+](C)(C)C (10 µM)
morphology score [1]: 0.198
SARS-CoV-2 infection rate [2]: 97% (inactive)

CC(C)[C@@]1(NC(=O)[C@@H]2C[C@@H]3c4cccc5[nH]cc(c45)C[C@H]3N(C)C2)O[C@@]2(O)[C@@H]3CCCN3C(=O)[C@H](Cc3ccccc3)N2C1=O [dihydroergocristine] (10 µM)
morphology score [1]: -0.123
SARS-CoV-2 infection rate [2]: 117% (inactive)

O=C(COc1ccc(C(=O)c2ccccc2)cc1)NC1CCN(Cc2ccccc2)CC1 [adiporon] (10 µM)
morphology score [1]: 0.0636
SARS-CoV-2 infection rate [2]: 106% (inactive)

CC(=O)O[C@]1(C(C)=O)CC[C@H]2[C@@H]3C[C@H](C)C4=CC(=O)CC[C@]4(C)[C@H]3CC[C@@]21C [medroxyprogesterone-acetate] (10 µM)
morphology score [1]: 0.153
SARS-CoV-2 infection rate [2]: 105% (inactive)

CC[N+](CC)(CCNC(=O)C(=O)NCC[N+](CC)(CC)Cc1ccccc1Cl)Cc1ccccc1Cl [ambenonium] (10 µM)
morphology score [1]: 0.131
SARS-CoV-2 infection rate [2]: 106% (inactive)

COc1ccc(Br)cc1S(=O)(=O)NC(=O)/C=C/c1ccccc1Cc1ccc2ccccc2c1 (10 µM)
morphology score [1]: 0.19
SARS-CoV-2 infection rate [2]: 79.5% (inactive)

COc1ccnc2[nH]cc(C(=O)C(=O)N3CCN(C(=O)c4ccccc4)C[C@H]3C)c12 (10 µM)
morphology score [1]: -0.0708
SARS-CoV-2 infection rate [2]: 99% (inactive)

Nc1ccc(C(=O)O)c(O)c1 [aminosalicylate] (10 µM)
morphology score [1]: -0.137
SARS-CoV-2 infection rate [2]: 106% (inactive)

Cc1ccc(S(=O)(=O)n2c(N)nc3ccccc32)cc1 (10 µM)
morphology score [1]: -0.0202
SARS-CoV-2 infection rate [2]: 108% (inactive)

Cc1c(N)nc([C@H](CC(N)=O)NC[C@H](N)C(N)=O)nc1C(=O)N[C@H](C(=O)N[C@H](C)[C@@H](O)[C@H](C)C(=O)N[C@H](C(=O)NCCc1nc(-c2nc(C(=O)NCCC[S+](C)C)cs2)cs1)[C@@H](C)O)[C@@H](OC1OC(CO)C(O)C(O)C1OC1OC(CO)C(O)C(OC(N)=O)C1O)c1cnc[nH]1 (stereo partly specified) [bleomycin] (10 µM)
morphology score [1]: 0.0285
SARS-CoV-2 infection rate [2]: 100% (inactive)

CC(C)CC(NC(=O)OCC1c2ccccc2-c2ccccc21)C(=O)O (stereo in doubt) (10 µM)
morphology score [1]: 0.145
SARS-CoV-2 infection rate [2]: 96% (inactive)

CNC(=O)[C@H](Cc1c[nH]c2ccccc12)NC(=O)[C@@H](CC(=O)NO)CC(C)C [ilomastat] (10 µM)
morphology score [1]: -0.0294
SARS-CoV-2 infection rate [2]: 114% (inactive)

O=C(CCCN1CCC(O)(c2ccc(Br)cc2)CC1)c1ccc(F)cc1 [bromperidol] (10 µM)
morphology score [1]: -0.0835
SARS-CoV-2 infection rate [2]: 106% (inactive)

O=C(Nc1c[nH]nc1-c1nc2ccc(CN3CCOCC3)cc2[nH]1)NC1CC1 (0.833333 µM)
morphology score [1]: 0.0293
SARS-CoV-2 infection rate [2]: 118% (inactive)

C[N+]1(C)[C@@H]2CC[C@H]1C[C@@H](OC(=O)C(O)c1ccccc1)C2 (stereo partly specified) [homatropine-methylbromide] (10 µM)
morphology score [1]: -0.0363
SARS-CoV-2 infection rate [2]: 104% (inactive)

COCC(=O)O[C@]1(CCN(C)CCCc2nc3ccccc3[nH]2)CCc2cc(F)ccc2[C@@H]1C(C)C [mibefradil] (10 µM)
morphology score [1]: 0.79
SARS-CoV-2 infection rate [2]: 17.5% (active)

C[C@]12CC[C@@H]3c4ccc(O)cc4CC[C@H]3[C@@H]1C[C@@H](O)[C@@H]2O [estriol] (10 µM)
morphology score [1]: -0.0117
SARS-CoV-2 infection rate [2]: 108% (inactive)

CC(=O)N(C)c1cccc(-c2ccnc3c(C(=O)c4cccs4)cnn23)c1 [indiplon] (10 µM)
morphology score [1]: -0.213
SARS-CoV-2 infection rate [2]: 116% (inactive)

CC(C)(C)c1ccc(O)cc1 [4-tert-butylphenol] (10 µM)
morphology score [1]: 0.0892
SARS-CoV-2 infection rate [2]: 110% (inactive)

CN1[C@H]2C[C@H](OC(=O)[C@H](CO)c3ccccc3)C[C@@H]1[C@@H](O)C2 [anisodamine] (10 µM)
morphology score [1]: -0.00951
SARS-CoV-2 infection rate [2]: 116% (inactive)

CCN1C(=O)NC(c2ccccc2)C1=O (stereo unspecified) [ethotoin] (10 µM)
morphology score [1]: 0.221
SARS-CoV-2 infection rate [2]: 97% (inactive)

COC(=O)C[C@](O)(CCC(C)(C)O)C(=O)O[C@@H]1C(OC)=C[C@]23CCCN2CCc2cc4c(cc2[C@H]13)OCO4 [harringtonine] (10 µM)
morphology score [1]: 0.555
SARS-CoV-2 infection rate [2]: 49% (active)

O=c1oc2ccccc2c(O)c1Cc1c(O)c2ccccc2oc1=O [dicoumarol] (10 µM)
morphology score [1]: 0.0403
SARS-CoV-2 infection rate [2]: 108% (inactive)

COc1ccc(-c2ccc3ncc4c(c3c2)n(-c2ccc(N3CCNCC3)c(C(F)(F)F)c2)c(=O)n4C)cn1 (0.833333 µM)
morphology score [1]: 0.115
SARS-CoV-2 infection rate [2]: 104% (inactive)

Nc1nc(N)nc(-c2cc(Cl)ccc2Cl)n1 [irsogladine] (10 µM)
morphology score [1]: 0.168
SARS-CoV-2 infection rate [2]: 94.5% (inactive)

O=C(Nc1ccc(-c2ccnc(Nc3ccc(N4CCOCC4)cc3)n2)cc1)C1CCCN1 (stereo unspecified) (10 µM)
morphology score [1]: 0.607
SARS-CoV-2 infection rate [2]: 73.5% (inactive)

O=c1[nH]c(=O)n([C@H]2C[C@H](O)[C@@H](CO)O2)cc1F [floxuridine] (0.833333 µM)
morphology score [1]: -0.065
SARS-CoV-2 infection rate [2]: 99% (inactive)

CCCCCCCCCCCCc1ccc(S(=O)(=O)Nc2nncs2)cc1 (10 µM)
morphology score [1]: 0.158
SARS-CoV-2 infection rate [2]: 93% (inactive)

O=C(O)c1ccc(NC(=O)[C@H](Cc2ccc(O)cc2)NC(=O)c2ccccc2)cc1 [bentiromide] (10 µM)
morphology score [1]: 0.211
SARS-CoV-2 infection rate [2]: 106% (inactive)

Cc1cnc(-c2ccccc2C(C)C)nc1NCc1ccc(-n2ccnn2)cc1 (10 µM)
morphology score [1]: 0.0189
SARS-CoV-2 infection rate [2]: 101% (inactive)

Cc1nc(N)sc1CCN [amthamine] (10 µM)
morphology score [1]: 0.148
SARS-CoV-2 infection rate [2]: 92.5% (inactive)

CCOCc1nc2c(N)nc3ccccc3c2n1CC(C)(C)O [resiquimod] (10 µM)
morphology score [1]: 0.0727
SARS-CoV-2 infection rate [2]: 113% (inactive)

Cc1c(C)c2c(c(C)c1O)CCC(C)(C(=O)O)O2 (stereo unspecified) [trolox] (0.833333 µM)
morphology score [1]: 0.0965
SARS-CoV-2 infection rate [2]: 98.5% (inactive)

CCCCCCCCCCCCCC[C@@H](O)[C@@H](O)[C@@H](N)CO [phytosphingosine] (10 µM)
morphology score [1]: -0.0786
SARS-CoV-2 infection rate [2]: 108% (inactive)

COc1cc2c(Oc3ccc4[nH]c(C)cc4c3F)ccnc2cc1OCC1(N)CC1 [anlotinib] (10 µM)
morphology score [1]: -0.207
SARS-CoV-2 infection rate [2]: 100% (inactive)

CN1CCN(c2ccc(Nc3ncc4cc(C#N)c(=O)n(C5CCCC5)c4n3)cc2)CC1 (0.833333 µM)
morphology score [1]: 0.153
SARS-CoV-2 infection rate [2]: 104% (inactive)

CNCc1ccc(C)c(NC(=O)c2ccc(Nc3nc(-c4ccccc4)c4ccccc4n3)cc2)c1 (0.833333 µM)
morphology score [1]: 0.213
SARS-CoV-2 infection rate [2]: 98% (inactive)

CN(C)Cc1c(C(=O)NCCOc2ccc(C(=O)NO)cc2)oc2ccccc12 (10 µM)
morphology score [1]: -0.197
SARS-CoV-2 infection rate [2]: 96.5% (inactive)

CC(C)C[C@H](NC(=O)[C@@H]1CCCN1)C(=O)NCC(N)=O [prolylleucylglycinamide] (10 µM)
morphology score [1]: 0.103
SARS-CoV-2 infection rate [2]: 99% (inactive)

CSC[C@H](N)C(=O)O [S-methylcysteine] (10 µM)
morphology score [1]: 0.000717
SARS-CoV-2 infection rate [2]: 102% (inactive)

Cc1cccc(C)c1NC(=O)CC12CCCN1CCC2 [pilsicainide] (10 µM)
morphology score [1]: -0.223
SARS-CoV-2 infection rate [2]: 115% (inactive)

From the supplement of paper PMC13380429
